This is a sample that favours compounds with a hit; in the whole collection about 12% have one here.
JMJD2A Tudor = qHTS Assay for Inhibitors of JMJD2A-Tudor Domain; AID 504339, 2011; AlphaScreen JMJD2A-Tudor / H3K4me3 peptide binding; Lysine-specific demethylase 4A (Homo sapiens), O75164; actives 4.4% (n = 390,000); Potency, µM (titrated, usually from 114 µM), inactives show top-dose activity change, negative = inhibition, usual class: inhibitors; further: potency means the concentration at half of the fitted maximal effect; on the % scale 0 is the no-effect control and ±100 the full control effect; nearly all actives have a fitted effect of over 50% in size
PI5P4Ka inh = qHTS for Inhibitors of phosphatidylinositol 5-phosphate 4-kinase (PI5P4K); Phosphatidylinositol 5-phosphate 4-kinase type-2 alpha (Homo sapiens), P48426; PI5P4Kalpha enzyme, ADP-Glo luminescence, 60 min; stronger effect = lower value; max response, %; actives 1.2% (n = 330,000); AID 652105, 2013; active means max response of -50% or lower; inconclusive means between -30% and -50%; inactive means -30% or higher; further: value at the top dose of about 77 µM; on the % scale 0 is the no-effect control and ±100 the full control effect
Target sequence (P48426 whole entry, looked up): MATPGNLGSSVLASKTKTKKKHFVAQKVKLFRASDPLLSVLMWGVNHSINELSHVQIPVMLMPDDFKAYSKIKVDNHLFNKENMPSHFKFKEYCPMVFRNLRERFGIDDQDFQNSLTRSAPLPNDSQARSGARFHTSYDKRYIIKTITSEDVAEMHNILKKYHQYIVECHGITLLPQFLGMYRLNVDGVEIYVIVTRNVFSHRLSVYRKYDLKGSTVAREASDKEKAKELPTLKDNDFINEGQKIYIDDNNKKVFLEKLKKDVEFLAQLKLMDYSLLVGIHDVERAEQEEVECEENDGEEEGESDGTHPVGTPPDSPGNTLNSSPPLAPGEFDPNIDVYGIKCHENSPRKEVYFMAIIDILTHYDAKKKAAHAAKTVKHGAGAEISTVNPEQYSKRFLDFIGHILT
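qHTS, 1536-well: enzyme/substrate mix, compound by pin tool, 5 microM ATP final; RT 60 min; ADP-Glo reagents 1 (45 min) then 2 (30 min); luminescence.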
G9a block = qHTS Assay for Inhibitors of Histone Lysine Methyltransferase G9a; G9a H3K9 monomethylation, AlphaScreen, 2 h; Potency, µM (highest dose often 102 µM), inactives show at the highest dose activity, negative = inhibition, usual class: inhibitors; actives 8.8% (n = 350,000); AID 504332, 2011; further: potency means the concentration at half of the fitted maximal effect; on the % scale 0 is the no-effect control and ±100 the full control effect; nearly all actives have a fitted effect of over 75% in size
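AlphaScreen detection with an anti-monomethyl H3K9 antibody quantified product after a 2 h room-temperature reaction containing 500 nM biotinylated H3K9 peptide, 20 µM SAM and 20 nM enzyme, which had been preincubated 15 min with compound.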
PLK1 PBD block = qHTS for Inhibitors of PLK1-PDB (polo-like kinase 1 - polo-box domain): Primary Screen; Serine/threonine-protein kinase PLK1 (Homo sapiens), P53350; actives 2.8% (n = 360,000); AID 720504, 2013; Potency, µM, for the others: max response, negative = inhibition, actives largely listed as inhibitors; Plk1 PBD binding of FITC phosphopeptide, fluorescence polarization; further: potency means the concentration at half of the fitted maximal effect; series mostly up to about 57 µM; on the % scale 0 is the no-effect control and ±100 the full control effect; nearly all actives have a fitted effect of over 65% in size
HP1b chromo inh = HTS for Inhibitors of HP1-beta Chromodomain Interactions with Methylated Histone Tails; Chromobox protein homolog 1 (Homo sapiens), P83916; AlphaScreen HP1-beta / biotin-H3K9me3 peptide binding; Potency, µM (top dose mostly 114 µM), for the others: at the highest dose activity change, negative = inhibition, actives largely listed as inhibitors; actives 0.56% (n = 390,000); further: potency means the concentration at half of the fitted maximal effect; nearly all actives have a fitted effect of over 70% in size
Target sequence (P83916 whole entry, looked up): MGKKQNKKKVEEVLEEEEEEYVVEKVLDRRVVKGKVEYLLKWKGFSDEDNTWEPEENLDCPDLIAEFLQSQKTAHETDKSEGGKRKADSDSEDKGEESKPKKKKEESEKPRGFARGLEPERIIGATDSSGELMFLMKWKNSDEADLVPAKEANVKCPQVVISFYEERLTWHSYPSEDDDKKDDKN
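Compound inhibition of the preformed complex between 50 nM HP1-beta and 50 nM biotinylated H3K9me3 peptide was read by AlphaScreen. Buffer was PBS pH 7.4 with 0.01% Tween-20. Incubations ran 30 min at room temperature, with 10 ug/mL donor/acceptor beads.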
BAZ2B inh = qHTS Assay for Inhibitors of BAZ2B; Bromodomain adjacent to zinc finger domain protein 2B (Homo sapiens), Q9UIF8; AlphaScreen BAZ2B-H3K14Ac peptide displacement; Potency, µM (titrated, usually from 114 µM), inactives show top-dose activity change, negative = inhibition, actives largely listed as inhibitors; actives 4.4% (n = 360,000); further: potency means the concentration at half of the fitted maximal effect; on the % scale 0 is the no-effect control and ±100 the full control effect; nearly all actives have a fitted effect of over 60% in size
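Multi-concentration screen (max 110 uM) measuring displacement of acetylated histone H3 peptide from BAZ2B by AlphaScreen, using 50 nM protein, 50 nM peptide and 10 ug/mL streptavidin donor plus Ni-chelate acceptor beads.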
Starred values were filed as active, the others as inactive; [ ] = another dose, or the depositor's remark. Unless noted, the call rests on the fitted dose curve; in most records, active means well fitted curve in the direction sought with a large enough effect; inconclusive means small, poorly fitted or top-dose-only effect, or another doubt; inactive means no such curve, though single readings can be large; an effect the other way counts as inactive or inconclusive.

How did COc1cc(/C=N/NC(=O)c2ccc([N+](=O)[O-])cc2Cl)cc(Br)c1O do in these assays?
JMJD2A Tudor: -4%; PI5P4Ka inh: 8; G9a block: 45µM*; PLK1 PBD block: -4%; HP1b chromo inh: 10%; BAZ2B inh: 2%

How did O=C(CN1C(=O)NC2(CCCc3ccccc32)C1=O)NC1CCCCC1 (stereo unspecified) do in these assays?
JMJD2A Tudor: -3%; PI5P4Ka inh: 6; G9a block: -14%[2.33 µM]; PLK1 PBD block: -6%; HP1b chromo inh: 24%; BAZ2B inh: 5%

Results for O=C1c2c(-c3ccc(Br)cc3)noc2CCN1Cc1cn(C2CCCC2)nn1 ?
PI5P4Ka inh: 1; PLK1 PBD block: -4%

What do the screens show for `CCOC(=O)C1(CCc2ccccc2)CCN(C(=O)[C@@H]2C[C@@H](C)NC(=S)N2)CC1`?
JMJD2A Tudor: -21%; PI5P4Ka inh: 0; G9a block: 45µM*; PLK1 PBD block: -11%; HP1b chromo inh: 11%; BAZ2B inh: -4%

Results for CCOc1ccc(S(=O)(=O)Nc2ccc(O)c(Sc3ncn[nH]3)c2)cc1 ?
JMJD2A Tudor: -2%; PI5P4Ka inh: 1; G9a block: 22µM*; PLK1 PBD block: -9%; HP1b chromo inh: 35%; BAZ2B inh: 12%

Results for COc1cccc(CN2CCN(Cc3cc(OC)c(OC)c(OC)c3)CC2)c1OC ?
JMJD2A Tudor: 7.9µM*; PI5P4Ka inh: 9; G9a block: 2.8µM*; PLK1 PBD block: -7%; HP1b chromo inh: inconclusive; BAZ2B inh: 56µM*

Results for COc1ccc(OC)c(C(=O)NC2CC(C)(C)Cc3c2cnn3-c2ccccc2)c1 (stereo unspecified) ?
JMJD2A Tudor: -32%; PI5P4Ka inh: 8; G9a block: -6%; PLK1 PBD block: -16%; HP1b chromo inh: 23%; BAZ2B inh: 71µM*

What do the screens show for `COc1ccccc1CNC(=O)C(NS(=O)(=O)c1ccc2c(c1)CCN2C(C)=O)C(C)C` (stereo unspecified)?
JMJD2A Tudor: -14%; G9a block: -6%[59 µM]; HP1b chromo inh: 9%

How did NS(=O)(=O)c1cccc(Nc2nc3ccccc3nc2NS(=O)(=O)c2ccc(Cl)cc2)c1 do in these assays?
JMJD2A Tudor: -10%; PI5P4Ka inh: -6; PLK1 PBD block: 17µM*; HP1b chromo inh: 26%[57 µM]

Results for O=S(=O)(c1ccccc1F)N1CCN(Cc2cc3c(cc2O)OCO3)CC1 ?
JMJD2A Tudor: inconclusive; PI5P4Ka inh: -8; G9a block: inconclusive; PLK1 PBD block: inconclusive; HP1b chromo inh: 39%; BAZ2B inh: inconclusive

Results for Cc1oc2ncn(CC(C)C)c(=O)c2c1C(=O)Nc1cc(F)ccc1F ?
JMJD2A Tudor: -14%; G9a block: -3%[59 µM]; HP1b chromo inh: -4%; BAZ2B inh: 9%[57.1 µM]

How did Nc1ncnc2c1ncn2[C@@H]1O[C@H](COP(=O)(O)OP(=O)(O)O)[C@@H](O)[C@H]1O do in these assays?
G9a block: 35%[59 µM]

How did O=C1NC(c2ccccc2Br)=N/C1=C\c1ccco1 do in these assays?
JMJD2A Tudor: inconclusive; PI5P4Ka inh: -14; G9a block: 45µM*; PLK1 PBD block: -2%; HP1b chromo inh: 4%; BAZ2B inh: -18%

How did CC(C)c1cnc2c(c1SCC(=O)Nc1ccccc1C(F)(F)F)c(=O)n(C)c(=O)n2C do in these assays?
JMJD2A Tudor: 7%; G9a block: 6%[59 µM]; HP1b chromo inh: 25%[57 µM]; BAZ2B inh: 11%

What do the screens show for `O=C(NCCCc1nc2ccccc2n1Cc1ccc(Cl)cc1Cl)c1ccco1`?
JMJD2A Tudor: -17%; G9a block: -32%[59 µM]; HP1b chromo inh: 5%; BAZ2B inh: inconclusive

How did Cc1c(CC(=O)NCCCC(=O)O)c(=O)oc2cc3c(cc12)CCC(C)(C)O3 do in these assays?
JMJD2A Tudor: inconclusive; PI5P4Ka inh: -13; G9a block: -7%; PLK1 PBD block: 27µM*; HP1b chromo inh: 7%; BAZ2B inh: 0%

What do the screens show for `Cc1nc2cnc(Nc3ccccc3)nc2n(CCc2ccccc2)c1=O`?
G9a block: 4%[0.501 µM]

How did NC(=O)Cc1ccc(OCc2nn[nH]n2)cc1 do in these assays?
PI5P4Ka inh: -3; PLK1 PBD block: -3%

Results for COc1ccc(CNC(=O)COC(=O)c2ccc(OCc3c(C)noc3C)cc2)cc1OC ?
JMJD2A Tudor: inconclusive; PI5P4Ka inh: -14; G9a block: 2%[59 µM]; PLK1 PBD block: 30µM*; HP1b chromo inh: inconclusive; BAZ2B inh: 9%

How did O=C(CCC1N=C2c3ccccc3N=C(SCc3ccc(Cl)cc3)N2C1=O)NCCc1ccccc1 (stereo unspecified) do in these assays?
JMJD2A Tudor: -17%; G9a block: -3%[59 µM]; HP1b chromo inh: 12%; BAZ2B inh: -3%

Results for COc1ccccc1N(C(=O)c1ccncc1)c1nc(-c2ccc([N+](=O)[O-])cc2)cs1 ?
JMJD2A Tudor: inconclusive; PI5P4Ka inh: 0; G9a block: 10µM*; PLK1 PBD block: -24%; HP1b chromo inh: inconclusive; BAZ2B inh: inconclusive

What do the screens show for `CCCC(NC(=O)C(C)N1CCN(S(=O)(=O)c2ccccc2)CC1)c1ccccc1` (stereo unspecified)?
JMJD2A Tudor: -18%; PI5P4Ka inh: 3; G9a block: 21%[59 µM]; PLK1 PBD block: 5%; HP1b chromo inh: 30%; BAZ2B inh: -5%

How did COc1ccc(N2Cc3cccc(C(=O)Nc4cccc(F)c4)c3C2=O)cc1 do in these assays?
JMJD2A Tudor: 20µM*; G9a block: -31%[59 µM]; HP1b chromo inh: -26%

Results for CC(C)CCC(O)(CCC(C)C)C(=O)NN1CCCCC1 ?
JMJD2A Tudor: -7%; PI5P4Ka inh: -4; G9a block: 12%[59 µM]; PLK1 PBD block: 6%; HP1b chromo inh: 32%; BAZ2B inh: inconclusive

How did CC(C)CCN(C(=O)C1=COCCO1)c1c(N)n(Cc2ccccc2)c(=O)[nH]c1=O do in these assays?
JMJD2A Tudor: -14%; PI5P4Ka inh: 1; G9a block: inconclusive; PLK1 PBD block: -18%; HP1b chromo inh: 18%; BAZ2B inh: 6%

What do the screens show for `Cc1ccc(-c2cc(NC=O)c3ncc(-c4cnn(C)c4)n3c2)cc1`?
PI5P4Ka inh: -26; PLK1 PBD block: -25%

Results for Cc1ccc(NC(=O)C(=O)NCCCN2CCCC2=O)cc1 ?
JMJD2A Tudor: -7%; PI5P4Ka inh: 6; G9a block: 1%; PLK1 PBD block: -8%; HP1b chromo inh: 20%; BAZ2B inh: -9%

Source: PubChem
